Laboratory results reported in PubChem BioAssay AID1159580 (chemical genetic matrix, 2015).
Several values for one entry are separate records, joined by “and”; a condition that tells them apart may be missing. Equal entries are not always repeated. Out of some 5,500 compounds screened, about 2,000 (36%) were called active. Another 18% or so got no clear call; they are omitted. Cut-off read from the data, not from the text of the source: active = normalized growth mostly below about 0.91 (no sharp cut-off); inconclusive = no clear call, values can overlap the other calls; inactive = mostly above about 0.92. This is one part of the list.

Experiment: chemical genetic growth profiling, strain panel (AID 1159580);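 note: tested at 20 µM; growth read once vehicle control cultures reached saturation at 30 °C; 1 = growth at the plate median or of vehicle wells; lower values mean less growth of the strain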
Conditions: S. cerevisiae deletion strains, growth OD

Measured: normalized growth

Oc1c(Br)cc(Br)c2cccnc12
active: locus YAL013W, strain DEP1, active compounds read low 0.0586 | locus YAL021C, strain ccr4, active compounds read low 0.0663 | locus YAL026C, strain drs2, active compounds read low 0.0631 | locus YAL030W, strain snc1, active compounds read low 0.055 | locus YBL061C, strain skt5, active compounds read low 0.0586 | locus YBR009C, strain hhf1, active compounds read low 0.0623 | locus YBR021W, strain FUR4, active compounds read low 0.0949 | locus YBR023C, strain chs3, active compounds read low 0.0634 | locus YBR171W, strain sec66, active compounds read low 0.0756 | locus YBR229C, strain ROT2, active compounds read low 0.0506 | locus YBR231C, strain swc5, active compounds read low 0.0629 | locus YBR279W, strain paf1, active compounds read low 0.0612 | locus YCL011C, strain gbp2, active compounds read low 0.0575 | locus YCL016C, strain dcc1, active compounds read low 0.0701 | locus YCL029C, strain bik1, active compounds read low 0.07 | locus YCL061C, strain MRC1, active compounds read low 0.0647 | locus YCL069W, strain vba3, active compounds read low 0.0645 | locus YCR088W, strain abp1, active compounds read low 0.0595 | locus YDL005C, strain med2, active compounds read low 0.0726 | locus YDL035C, strain GPR1, active compounds read low 0.0512 | locus YDL040C, strain nat1, active compounds read low 0.0563 | locus YDL074C, strain BRE1, active compounds read low 0.0885 | locus YDL101C, strain DUN1, active compounds read low 0.0585 | locus YDL134C, strain PPH21, active compounds read low 0.0526 | locus YDL185W, strain tfp1, active compounds read low 0.0677 | locus YDL192W, strain arf1, active compounds read low 0.0671 | locus YDR001C, strain nth1, active compounds read low 0.0572 | locus YDR069C, strain doa4, active compounds read low 0.0693 | locus YDR101C, strain arx1, active compounds read low 0.0674 | locus YDR137W, strain rgp1, active compounds read low 0.107 | locus YDR150W, strain NUM1, active compounds read low 0.0621 | locus YDR159W, strain sac3, active compounds read low 0.0892 | locus YDR162C, strain NBP2, active compounds read low 0.0492 | locus YDR195W, strain ref2 0.126 | locus YDR297W, strain sur2, active compounds read low 0.0575 | locus YDR318W, strain mcm21, active compounds read low 0.071 | locus YDR334W, strain swr1, active compounds read low 0.0608 | locus YDR335W, strain msn5, active compounds read low 0.0583 | locus YDR388W, active compounds read low 0.0637 | locus YDR392W, strain spt3, active compounds read low 0.0808 | locus YDR502C, strain sam2, active compounds read low 0.0753 | locus YEL003W, strain gim4, active compounds read low 0.0546 | locus YEL037C, strain rad23, active compounds read low 0.0573 | locus YEL061C, strain CIN8 (second series), active compounds read low 0.145 | locus YEL061C, strain CIN8, active compounds read low 0.05 | locus YER015W, strain faa2, active compounds read low 0.0595 | locus YER016W, strain bim1, active compounds read low 0.0608 | locus YER110C, active compounds read low 0.0879 | locus YER111C, strain swi4, active compounds read low 0.0694 | locus YER155C, strain BEM2 (second series), active compounds read low 0.0894 | locus YER155C, strain BEM2, active compounds read low 0.0691 | locus YER167W, strain BCK2, active compounds read low 0.0561 | locus YFR010W, strain ubp6, active compounds read low 0.0731 | locus YGL078C, strain dbp3, active compounds read low 0.0674 | locus YGL086W, strain mad1, active compounds read low 0.0628 | locus YGL167C, strain pmr1, active compounds read low 0.079 | locus YGL173C, strain kem1, active compounds read low 0.0675 | locus YGL227W, strain vid30, active compounds read low 0.0683 | locus YGL240W, strain doc1, active compounds read low 0.0807 | locus YGL248W, strain PDE1, active compounds read low 0.0474 | locus YGL253W, strain hxk2, active compounds read low 0.0544 | locus YGR078C, strain PAC10, active compounds read low 0.0525 | locus YGR135W, strain pre9, active compounds read low 0.0723 | locus YGR229C, strain SMI1, active compounds read low 0.0593 | locus YGR252W, strain gcn5, active compounds read low 0.146 | locus YHR013C, strain ard1, active compounds read low 0.115 | locus YHR027C, strain rpn1, active compounds read low 0.0627 | locus YHR030C, strain SLT2, active compounds read low 0.0528 and 0.107 | locus YHR079C, strain IRE1 (second series), active compounds read low 0.0637 | locus YHR079C, strain IRE1, active compounds read low 0.113 | locus YHR094C, strain hxt1, active compounds read low 0.0678 | locus YHR129C, strain ARP1, active compounds read low 0.059 | locus YHR142W, strain chs7, active compounds read low 0.0809 | locus YHR200W, strain rpn10, active compounds read low 0.0663 | locus YIL066C, strain RNR3, active compounds read low 0.051 | locus YIL073C, strain SPO22, active compounds read low 0.15 | locus YIL125W, strain kgd1, active compounds read low 0.0707 | locus YIR030C, strain dcg1, active compounds read low 0.0676 | locus YJL092W, strain hpr5, active compounds read low 0.0584 | locus YJL095W, strain BCK1 (second series), active compounds read low 0.0568 | locus YJL095W, strain BCK1, active compounds read low 0.0606 and 0.106 | locus YJL115W, strain asf1, active compounds read low 0.072 | locus YJL129C, strain trk1, active compounds read low 0.0904 | locus YJL134W, strain LCB3, active compounds read low 0.0513 | locus YJL154C, strain vps35, active compounds read low 0.0576 | locus YJL164C, strain tpk1, active compounds read low 0.0622 | locus YJL166W, strain qcr8, active compounds read low 0.0631 | locus YJL168C, strain set2, active compounds read low 0.0664 | locus YJL187C, strain SWE1 (second series), active compounds read low 0.0507 | locus YJR043C, strain POL32, active compounds read low 0.0636 | locus YJR066W, strain TOR1, active compounds read low -4.7e-05
